From paper PMC4336329 (PLoS ONE, 2015)
About 2,200 (0.71%) of roughly 310,000 compounds showed an effect of 50% or more. Effects have a minus sign here. Only a selection was taken, and strong results are over-represented in it overall.

Target: human ether-à-go-go-related gene (hERG) potassium channel (human, UniProt Q12809)
Test: primary screen, population patch clamp on CHO cells stably expressing hERG; higher = less effect of the substance
Protocol: Briefly, Chinese hamster ovary (CHO) cells stably expressing the hERG channel were dislodged from tissue culture flasks and dispensed into PPC plates. […] During the recording, background leak currents were estimated by a 100 ms step to -80 mV from an initial holding potential of -70 mV and subtracted from the subsequent current measurement. The campaign was conducted in two phases using slight differences in recording protocol. In the first phase, the initial voltage pulse used a 100 ms step to -30 mV from a holding potential of -70 mV, a 2 s conditioning step to +25 mV, and a 2 s test step to -30 mV. During the second phase of the screen, the potential during the conditioning step was raised to +45 mV. In both phases of the campaign, a secondary voltage pulse was applied using the same parameters as the second phase initial pulse. The initial and secondary pulses were applied in the absence of compound, and upon application of 1 μM and 10 μM test concentrations. Small molecule effects on hERG current density were quantified by […].

Sequence of human ether-à-go-go-related gene (hERG) potassium channel (Q12809 whole entry, looked up): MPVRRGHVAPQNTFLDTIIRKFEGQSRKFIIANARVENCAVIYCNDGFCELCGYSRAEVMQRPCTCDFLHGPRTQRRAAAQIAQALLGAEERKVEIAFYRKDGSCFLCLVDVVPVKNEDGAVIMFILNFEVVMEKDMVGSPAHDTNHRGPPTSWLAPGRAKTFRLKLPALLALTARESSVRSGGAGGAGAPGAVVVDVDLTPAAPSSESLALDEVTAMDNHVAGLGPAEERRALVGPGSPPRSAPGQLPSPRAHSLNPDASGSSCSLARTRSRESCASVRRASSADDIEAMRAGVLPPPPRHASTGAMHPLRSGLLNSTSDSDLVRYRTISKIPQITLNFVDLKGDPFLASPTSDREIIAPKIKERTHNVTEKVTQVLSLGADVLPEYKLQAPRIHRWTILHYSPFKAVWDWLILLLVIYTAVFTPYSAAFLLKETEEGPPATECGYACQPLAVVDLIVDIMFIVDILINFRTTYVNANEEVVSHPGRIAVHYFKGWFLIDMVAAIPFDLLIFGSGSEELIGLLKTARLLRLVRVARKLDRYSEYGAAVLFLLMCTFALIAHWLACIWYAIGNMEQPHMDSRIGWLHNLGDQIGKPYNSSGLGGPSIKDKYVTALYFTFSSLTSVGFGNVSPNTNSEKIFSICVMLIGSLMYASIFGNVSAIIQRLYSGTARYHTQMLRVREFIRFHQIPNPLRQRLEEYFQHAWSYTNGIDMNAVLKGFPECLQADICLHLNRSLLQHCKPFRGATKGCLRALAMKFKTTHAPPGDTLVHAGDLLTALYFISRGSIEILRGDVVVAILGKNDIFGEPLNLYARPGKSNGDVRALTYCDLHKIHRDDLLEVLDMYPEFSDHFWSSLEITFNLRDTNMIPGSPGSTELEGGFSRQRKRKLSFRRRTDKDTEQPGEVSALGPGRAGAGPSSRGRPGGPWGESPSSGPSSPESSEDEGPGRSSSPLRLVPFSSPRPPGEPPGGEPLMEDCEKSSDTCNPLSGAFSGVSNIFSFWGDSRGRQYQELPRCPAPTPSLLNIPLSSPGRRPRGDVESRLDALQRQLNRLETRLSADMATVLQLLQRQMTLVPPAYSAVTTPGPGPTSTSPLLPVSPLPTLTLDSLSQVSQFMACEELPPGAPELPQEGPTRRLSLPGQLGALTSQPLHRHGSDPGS

Row | Compound | hERG current change (%, negative = inhibition) at 1uM
1 | CCn1c(/C=C/N(C)c2ccccc2)[n+](CC)c2ccc(Cl)cc21.[I-] | -7.59%
2 | O=C(Cn1ncc2c1-c1ccccc1OC2)N1CCN(Cc2ccc3c(c2)OCO3)CC1 | -31%
3 | CN1/C(=C\C=N\O)C(C)(C)c2ccccc21 | 14.7%
4 | COCCCNc1nc2c(-c3cccc(C)c3)nnn2c2ccc(Cl)cc12 | 13.3%
5 | CSc1nc(SCC(=O)NCc2ccco2)c2c3c(sc2n1)CN(C)CC3 | 4.1%
6 | Cc1ccc(Nc2c3c(nc4ccccc24)CCC3)cc1.Cl | -57.7%
7 | c1ccc(-c2noc(-c3cccs3)n2)nc1 | 7.74%
8 | Cc1nonc1OCCN1CCN(c2ccccc2[N+](=O)[O-])CC1.Cl | -2.31%
9 | CC(C)CCNC1=CC(=O)CC(c2ccccc2)C1 (stereo not shown) | -0.257%
10 | CCN1/C(=C/c2ccc3ccc(C)cc3[n+]2CC)Sc2ccccc21.[I-] | -63.6%
11 | Cc1nc2nc(SCC(=O)N3CCOCC3)nn2c(C)c1Cc1c(F)cccc1Cl | 3.11%
12 | COc1ccc(NC(=O)CN2CCN(CC(=O)Nc3ccccc3F)CC2)c(OC)c1 | -19.6%
13 | CCOC(=O)c1oc2ccc(S(=O)(=O)Nc3ccc4c(c3)n(C)c(=O)n4C)cc2c1C | 2.26%
14 | CCOC(=O)C1(CCOc2ccccc2)CCN(Cc2cccs2)CC1 | -32.6%
15 | Cc1cc(C)c2cc(C#N)c(SCC(=O)NCC3CCCO3)nc2c1 (stereo not shown) | -2.04%
16 | Cc1nnc(NC(=O)CN2C(=O)c3ccccc3S2(=O)=O)s1 | 7.28%
17 | CN(C)CCCOC(=O)c1cc2ccccc2o1.Cl | 13%
18 | COc1cc(C2C(C#N)=C(N)Oc3n[nH]c(C)c32)cc2c1OCO2 (stereo not shown) | -3.12%
19 | O=C(Nc1ccc2oc(=O)ccc2c1)c1cccnc1Cl | -2.76%
20 | CSc1ccc(CN(C)CC(=O)Nc2c(F)cccc2F)cc1.O=C(O)C(=O)O | 7.89%
21 | Cc1cc(=O)n2c(n1)OC(CO)C2 (stereo not shown) | 12.1%
22 | COc1ccccc1C(=O)Nc1ccnn1C1CCN(C/C=C/c2ccc(F)cc2)CC1 | -86.9%

Row | Compound | hERG current change (%, negative = inhibition) at 1uM
23 | OCC1(Cc2ccccc2)CCCN(C2CCCC2)C1 (stereo not shown) | -3.43%
24 | CC1(C)C(=O)OC(c2c3ccccc3cc3ccccc23)C(C)(C)C1=O (stereo not shown) | 0.485%
25 | CCCCn1c(SCC(=O)NCc2ccco2)nc2c(sc3ccccc32)c1=O | -4.7%
26 | c1ccc2c(Nc3ccc4c(c3)OCCO4)c3c(nc2c1)CCCC3 | -83.5%
27 | O=C(C1CCCN(S(=O)(=O)c2cccc3cccnc23)C1)N1CCN(c2ccccc2F)CC1 (stereo not shown) | -27.5%
28 | CC1=NNC(=O)C1CCC(=O)N/N=C/c1ccc(Cl)cc1Cl (stereo not shown) | 12.6%
29 | N#Cc1ccc(OCC(O)CN2CCN(CC(O)COc3ccc(C#N)cc3)CC2)cc1 (stereo not shown) | -91.3%
30 | OCC1(CCc2ccccc2)CCN(Cc2c(F)ccc(F)c2F)CC1 | 7.97%
31 | CCc1ccc(-c2nc(CN3CCC(C(=O)NCCc4ccc(OC)c(OC)c4)CC3)c(C)o2)cc1 | -40%
32 | CCOC(=O)c1c(CSC(=N)N)n(-c2ccccc2)c2cc(Br)c(OC(C)=O)cc12 | -57.4%
33 | CCN(CC)C(=O)CSc1nc2c(sc(=S)n2-c2ccccc2)c(=O)n1Cc1ccco1 | -86.3%
34 | O=C(c1ccc2c(c1)OCO2)C1CCCN(Cc2ccccn2)C1 (stereo not shown) | -13%
35 | O=C(COc1ccc2ccccc2c1)N1CCN(C(=O)c2ccc([N+](=O)[O-])cc2)CC1 | -69.3%
36 | O=[N+]([O-])c1ccc(N2CCN(C(=S)NCc3ccc(Cl)cc3)CC2)cc1 | 12.9%
37 | OC(CN1C2=NCCN2c2ccccc21)c1ccc(Br)cc1 (stereo not shown) | -63%
38 | COc1cc2[nH]c(=O)n(CCC(=O)NCCCN3CCN(c4ccccc4F)CC3)c(=O)c2cc1OC | 0.776%
39 | COc1cccc(CN(C)CC(=O)NCc2ccccc2Cl)c1 | 14.6%
40 | Cc1cccc(CN2C3=NCCCN3c3ccccc32)c1.Cl | -16.9%
41 | O=C1OC(c2ccccc2)c2ccccc21 (stereo not shown) | 9.85%
42 | CCc1ccccc1NC(=O)CN1CCN(C(=O)c2cccc(-n3cnnn3)c2)CC1 | -5.51%
43 | CCN1/C(=C/c2ccc3cc(C)ccc3[n+]2CC)Sc2ccccc21.[I-] | -100%
44 | N=c1c(C(=O)NC2CCCC2)cc2c(=O)n3ccccc3nc2n1CC1CCCO1 (stereo not shown) | -94.4%

Row | Compound | hERG current change (%, negative = inhibition) at 1uM
45 | CNc1nnc(-c2ccc(C)cc2)c2ccccc12 | -5.45%
46 | COC(=O)c1cccc(OCC(O)Cn2ccnc2)c1 (stereo not shown) | 0.869%
47 | Cc1ccc(C(OCC(O)CNCc2ccc(F)cc2)c2ccccc2)cc1.O=C(O)C(=O)O (stereo not shown) | -75.4%
48 | COc1ccccc1NS(=O)(=O)c1cccc(C(=O)NCC(c2ccco2)N2CCCCC2)c1 (stereo not shown) | -0.284%
49 | COc1ccc(NC(=O)[C@@H](NC(=O)N2C[C@H]3C[C@@H](C2)c2cccc(=O)n2C3)C(C)C)cc1 | 8.5%
50 | CC(=O)NC(=S)NNC(=O)C(c1ccccc1)c1ccccc1 | 15%
51 | OCC1(Cc2ccccc2)CCN(Cc2ccc(C(F)(F)F)cc2)CC1 | -6.85%
52 | COc1cc(OC)cc(C(=O)N2CCN(C3CCCCC3)CC2)c1.O=C(O)C(=O)O | -2.01%
53 | CC(C)Cn1cnc2c(c(-c3ccccc3)c(-c3ccccc3)n2Cc2ccco2)c1=N | -26.2%
54 | CCOC(=O)COc1ccc(CCNC(C)=O)cc1 | 17.8%
55 | O=C(CCCC(=O)NCC1CCCO1)NCC1CCCO1 (stereo not shown) | 3.68%
56 | Cc1cc(NC(=O)Cn2nc([N+](=O)[O-])c(Br)c2C)no1 | 15.4%
57 | O=C(c1c(F)cccc1F)N1CCN(c2ncccn2)CC1 | 12.5%
58 | CCCCNC(=O)CCCn1c(=S)[nH]c2cc3c(cc2c1=O)OCO3 | 19.2%
59 | Cc1ccc(-n2c(-c3ccccc3)c[n+]3c2CCc2ccccc2-3)c(C)c1.[Br-] | -82.5%
60 | COc1ccccc1C1/C(=C(/O)c2ccccc2)C(=O)C(=O)N1CC(C)C (stereo not shown) | 10.7%
61 | O=C(CCCN1C(=O)/C(=C/c2ccc3c(c2)OCO3)SC1=S)Nc1cccc(C(=O)O)c1 | 9.71%
62 | COc1ccc(C(=O)N2CCN=C2SCc2cccnc2)cc1OC | 9.25%
63 | CC(=O)c1ccccc1NC(=O)COC(=O)c1ccc2c(c1)nc(C)n2-c1ccccc1 | 20.6%
64 | CCCN(CCC)c1nc(-c2ccccn2)nc2ccccc12 | -72.4%
65 | CN(C)CCCNC(=O)/C(=C\c1ccc(-c2cccc([N+](=O)[O-])c2)o1)NC(=O)c1ccccc1 | -77.9%
66 | Cc1cccc(C2c3[nH]c4ccccc4c3CCN2C(=O)c2cc(CC(C)C)nc(C)n2)n1 (stereo not shown) | 14%

Row | Compound | hERG current change (%, negative = inhibition) at 1uM
67 | COc1ccccc1N1CCN(c2ccnc3cc(Cl)ccc23)CC1 | 7.78%
68 | Cc1nc2sccn2c(=O)c1CCN1CCC(=C(c2ccc(F)cc2)c2ccc(F)cc2)CC1 | -65%
69 | CC(C)Cc1cc(CN2CCC(CO)(Cc3ccccc3)CC2)[nH]n1 | -42.9%
70 | COc1cc(C(=O)NC2CCN(Cc3ccccc3)CC2)cc(Cl)c1OC | -1.24%
71 | Cc1ccc(S(=O)(=O)Nc2ccc3c(c2)nc(CCN2CCCC2)n3C)cc1 | -13.7%
72 | Cc1ccc(NC(=O)c2noc(C(C)C)c2[N+](=O)[O-])cc1 | 4.81%
73 | COc1ccc(C(=O)NC2CC2)cc1OC1CCN(Cc2ccc(Cl)cc2)CC1 | -86.8%
74 | CCOC(=O)C1(CCOc2ccccc2)CCN(C(=O)c2ccc(-n3cccn3)cc2)CC1 | -85.6%
75 | Cc1ccc(S(=O)(=O)N(C(=O)c2ccncc2)c2ccc3oc4c(c3c2)CCCC4)cc1[N+](=O)[O-] | 19.2%
76 | COc1ccc(CNC(=S)NC2CCCC2)cc1 | 9.23%
77 | Cc1ccnc(NS(=O)(=O)c2cccs2)c1 | 12.9%
78 | CCCCCc1n[nH]c2c1CCCC2 | 9.3%
79 | Cc1ccc(CN2CCN(Cc3cccc4c3OCO4)CC2CCO)cc1 (stereo not shown) | -16.1%
80 | O=C(NC1CCCCCC1)c1ccc(CS(=O)Cc2cccc(Cl)c2)o1 (stereo not shown) | 5.33%
81 | O=C(Cc1ccccc1)N1CCN(C2CCCCCC2)CC1.O=C(O)C(=O)O | 4.29%
82 | Cc1[nH]c2ccccc2c1/C=C/c1nc2ccccc2c(=O)n1-c1cccc([N+](=O)[O-])c1 | 8.08%
83 | COc1cccc(OC)c1C(=O)Nc1ccnn1C | -75.9%
84 | COc1ccc(C(=O)Nc2ccccc2NC(=O)c2ccco2)cc1OC | -9.39%
85 | O=c1c(C=NCCCn2ccnc2)c(-c2ccccc2)[nH]n1-c1nc2ccccc2s1 | -26.9%
